Consider 52 compounds from PubChem BioAssay AID1794845 (National Center for Advancing Translational Sciences (NCATS), 2023).

The campaign covered roughly 6,900 compounds. Fewer than 10 were called active. Calls come from the whole dose curve; as a rule, active = well fitted curve in the direction sought with a large enough effect; inconclusive = small, poorly fitted or top-dose-only effect, or another doubt; inactive = no such curve, though single readings can be large or run the other way. Only a sample is shown.

Sequence of Metallo-beta-lactamase type 2 (Klebsiella pneumoniae) (C7C422 whole entry, looked up): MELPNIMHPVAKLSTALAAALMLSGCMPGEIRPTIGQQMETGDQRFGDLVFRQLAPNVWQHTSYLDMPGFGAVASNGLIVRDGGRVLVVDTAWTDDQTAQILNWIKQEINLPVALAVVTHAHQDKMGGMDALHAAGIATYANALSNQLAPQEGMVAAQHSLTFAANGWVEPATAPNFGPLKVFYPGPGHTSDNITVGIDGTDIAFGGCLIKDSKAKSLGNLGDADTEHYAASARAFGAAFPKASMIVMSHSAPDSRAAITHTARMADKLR

This assay has as its target Metallo-beta-lactamase type 2 (Klebsiella pneumoniae) (UniProt C7C422). The assay can be described thus: qHTS to identify inhibitors of the New Delhi Metallo-beta-lactamase (NDM): primary screen against the NCATS Gemini Collection. As to conditions: NDM-1 enzyme, meropenem hydrolysis, absorbance 300 nm; series mostly up to 38.4 µM. The source says:
Assay Submitter (PI): James Inglese Ph.D., Patricia Dranchak Ph.D., Mahesh Aitha Ph.D. Assay Development and Screening Technology Laboratory (ADST) National Center for Advancing Translational Sciences (NCATS), Rockville, MD National Institute of Health (NIH), Bethesda, Maryland The metallo-beta-lactamases (MBL) are a main antibiotic resistance mechanism evolved by bacteria. There is an urgent clinical need for MBL inhibitors to mitigate this growing threat. To support a machine-based learning study, qHTS has been used to experimentally test inhibitors identified by prediction tools.
PROTOCOL TABLE (as described by Inglese et al., 2007) SEQUENCE No. (e.g., 1, 2, 3, etc.); […] (e.g., enzyme, Incubation, Reagent, etc.); VALUE; DESCRIPTION 1; NDM-1; 4 uL of 3 nM enzyme [2 nM final] in 50 mM HEPES (pH 7.0), 1 uM […], 0.01% Tween20; Use BioRaptr to dispense into Aurora black, clear bottom low base 1536-well plates 2; Compounds; 23 nL; Use Pin Tool (Wako) to transfer DMSO control and library compounds in DMSO 3; Incubate; >30 min 4; Reagent; 2 uL of 150 uM meropenem [50 uM final] 5; Incubate; 30 min. 6; Detector; Absorbance at 300 nm (bandwidth = 5 nm, 25 flashes/well) on Tecan Infinity NOTES (numbers refer to sequence above) 1; Column 1 of each plate received assay buffer without enzyme and columns 2-48 received enzyme for a final assay concentration of 2 nM. 2; Control plate contained DMSO in columns 1, 2, 3, and 4. 3; Compound interaction with enzyme. 4; Meropenem substrate was prepared in the same assay buffer as step 1 for a final assay concentration of 50 uM and added to all wells across the assay plates. 5; Substrate interaction with enzyme, plateau phase of kinetics. 6; Default reader settings were applied for absorbance read at 300 nm, bandwidth = 5 nm, 25 flashes/well. References: Inglese J, Shamu CE, Guy RK. 2007. Reporting data from high-throughput screening of small-molecule libraries. Nat Chem Biol. doi:10.1038/nchembio0807-438 Yasgar A, Shinn P, Jadhav A, Auld D, Michael S, Zheng W, Austin CP, Inglese J, Simeonov A. 2008. Compound Management for Quantitative High-Throughput Screening. J Lab Autom 13:79 - 89. doi:10.1016/j.jala.2007.12.004
In the case of `CCC1CN(C(=O)c2ccc(NCc3cnn(CC)c3)nc2)CCN1C(C)C` (configuration not stated), the call was inactive. With `N#CC1CCN(C(=O)C2CCN(C(=O)c3ccc(-c4cncnc4)cc3)CC2)CC1` the entry was “inactive”; with `CC(C)C(=O)N1CCC(NCCOc2ccccc2Cl)CC1`, “inactive”.

With `CC(C)N(Cc1nccn1C)C(=O)CC(c1ccccc1)c1ccccc1F` (configuration not stated), the compound was called inactive. With `CCc1ccccc1NC(=O)N1C[C@@H](F)C[C@H]1C(=O)N1CCc2ccccc2C1` the entry was “inactive”; with `COCCOCc1nc(C2CCCN2C(=O)Nc2ccc(F)cc2F)no1` (configuration not stated), “inactive”; with `COc1ccc(NC(=O)[C@@H]2C[C@H](c3ccc(F)cc3)N(Cc3ccccc3Cl)C2)cn1`, “inactive”.

For the compound `CN(C)C(=O)N1CCC2(CC1)CC(c1cccc(C(F)(F)F)c1)=NO2`, the result was inactive. As to `COC1CCOC2(CCN(C(=O)CCc3nc4ccccc4s3)CC2)C1` (configuration not stated), the result was inactive. The entry for `Cc1cc(C)n(C2CCN(c3nccc(-c4ccccn4)n3)C2)n1` (configuration not stated) is “inactive”; for `CN(C)Cc1nnc(C2CC(NC(=O)Cc3c[nH]c(=O)n(C)c3=O)C2)n1C` (configuration not stated) it is “inactive”. With `O=C(C1CCCN1C(=O)Cc1ccc(F)cc1)N1CCC(N2CCOCC2=O)CC1` (configuration not stated) the entry was “inactive”. As to `O=C1CCC(C(=O)N2CCSCC2)CN1CCc1cccc(F)c1` (configuration not stated), the compound was classed as inactive. As for `CCN(Cc1ccncc1)C(=O)c1coc(COc2cccc(C(F)(F)F)c2)n1`, the compound was classed as inactive. With `CCOC(=O)[C@H]1C[C@]2(CCCCNC2=O)N(C(=O)c2cccc(OC)c2)[C@H]1c1ccco1` the entry was “inactive”; with `Cc1cn2nc(C(=O)N3CCC(C(=O)NCc4ccccn4)CC3)cc2c(=O)[nH]1`, “inactive”; with `Cn1cc(CN2C[C@H](C(=O)Nc3nccs3)C[C@@H]2c2cccc(C(F)(F)F)c2)cn1`, “inactive”. With `COc1ccc(C(=O)N2CCC[C@H]2c2nc(-c3ccccc3)no2)cc1` the entry was “inactive”; with `COc1ccc(NC(=O)c2nc3sccn3c2-c2cccc(OC)c2)cc1`, “inactive”; with `C[C@@H]1CN(C(=O)CN2CCN(c3ncccn3)CC2)C[C@@]1(O)C1CCC1`, “inactive”. `Cc1nc(C)c(C(=O)N2CCC(Cc3nc(C4CC4)n[nH]3)CC2)s1`: the outcome was inactive. As for `Cn1cc(CN2CCN(c3ccc(C#N)cn3)CC2)c(-c2ccccc2)n1`, the call was inactive. With `CCc1cc(=O)n(CC(=O)N2CCN(c3ccccc3OC)CC2)c(-c2ccccc2)n1`, the result was inactive. Turning to `COCCN1C[C@@H]2[C@H](c3ccccc31)[C@@H](CO)[C@@H](c1ccccc1)N2C(=O)COC(C)=O`, the compound was called inactive. Consider `Cc1ccc(CNC(=O)N(C)CC2CCOCC2)cc1`, for which the compound was classed as inactive. Turning to `COCC(=O)N1CCC(C2CCN(C(=O)c3ccncc3)CC2)C1` (configuration not stated), the result was inactive. With `COc1cccc(CCC(=O)N2CCC3(CC2)N=C(c2ccccc2)NO3)c1` the entry was “inactive”; with `CCN1c2cc(C(=O)NCc3cccc(OC)c3)ccc2C(=O)N2CCCCCC21` (configuration not stated), “inactive”. Take `c1coc(-c2nnc([C@H]3CCN(Cc4c[nH]c5ccccc45)C3)o2)c1`: the compound was called inactive. The entry for `C[C@@H]1CN(C2(C(=O)NCc3n[nH]c4c3CCC4)Cc3ccccc3C2)C[C@H](C)O1` is “inactive”; for `CCOC(=O)C1c2c(OC)ccc3c2C(=CC(C)(C)CO3)CN1C(=O)C1CC1` (configuration not stated) it is “inactive”; for `Cc1cccc(-c2nc3ccc(C(=O)NC4CCCCCC4)cc3o2)n1` it is “inactive”. Consider `O=C1CCN(C(=O)[C@@H]2CCCN2C(=O)Nc2ccccc2)CCCCCCN1`, for which the result was inactive. As to `CCc1ccc(NC(=O)Cn2nc3n(c2=O)CCCC3)cc1`, the result was inactive. In the case of `COCC1CN(C)CC12CCN(Cc1sccc1C)CC2` (configuration not stated), the outcome was inactive.

Turning to `Fc1ccccc1-c1noc(NCCc2ccc(Cl)cc2)n1`, the call was inactive. The entry for `Nc1nc(CCC(=O)N[C@@H]2[C@@H](Cc3ccccc3)[C@H]3OCC[C@@H]23)cs1` is “inactive”; for `O=C([C@H]1C[C@H](Oc2cccnc2)CN1C(=O)c1ccc2ccccc2n1)N1CCOCC1` it is “inactive”. On to `O=S(=O)(c1cnc[nH]1)N1CCC(c2nc(CCOCC3CC3)no2)C1` (configuration not stated), for which the compound was classed as inactive.

Regarding `CCc1ccc(CN2CCN(c3ccc(C(N)=O)cn3)CC2)nc1`, the result was inactive. For the compound `COCC(=O)N(C1CCOCC1)C1CCN(C(=O)c2cccnc2C)CC1`, the call was inactive. The entry for `CC(C)CCN1CCC(N2CCN(C(=O)c3ccc(Br)o3)CC2)C1=O` (configuration not stated) is “inactive”; for `Cc1cc(C(=O)NC2CCCC2)c2c(C3CCNC3)noc2n1` (configuration not stated) it is “inactive”.

Regarding `CCS(=O)(=O)N1CCC2(CCC2OC)CC1` (configuration not stated), the result was inactive. As for `Cc1cnc(CC2CCN(S(=O)(=O)c3ccc4c(c3)CCC4)CC2)n1CC1CC1`, the outcome was inactive. As for `CC1CCCCN1Cc1nnc2cc(-c3nc(-c4ccccc4)no3)ccn12` (configuration not stated), the outcome was inactive. On to `COc1ccc(CN2CCc3nc(N4CCN(C)CC4)[nH]c(=O)c3CC2)c(OC)c1OC`, for which the call was inactive. The entry for `Cn1nc2n(c1=O)CCN(C1CCSCC1)CC2` is “inactive”; for `COc1ccccc1CC(=O)Nc1cccn2nc(C(C)C)nc12` it is “inactive”; for `O=C(C1CCCN([S+](=O)([O-])c2cccc(C(F)(F)F)c2)C1)N1CCC(c2nc3ncccc3[nH]2)C1` (configuration not stated) it is “inactive”. With `O=C(COc1cccc(-c2nnc3n2CCCC3)c1)NCc1ccccc1` the entry was “inactive”; with `CCNC(=O)c1c(C)oc2c1CN(Cc1ccc(Br)o1)CC2`, “inactive”.
